Entries with a potency or affinity are not part of this list. Activity calls are given as the source filed them.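 How the source made its calls: active means toxic compound whose fitted half-effect dose of signal loss is at most twice its top tested dose; inconclusive means flat fit losing 30 to 70% signal, or poor fit; inactive means the rest.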
Test: HeLa cell viability loss – plate reader, dry powder, cytotoxicity control, dose response (AID 651946)
Conditions: ATP luminescence (CellTiter-Glo), 48 h; series mostly up to 26 µM

Row | Compound | outcome
1 | COc1cccc(CSc2nnc(-c3ccccc3)o2)c1 | inactive
2 | Cc1cccc(-c2nnc(SCc3ccccc3)o2)c1 | inactive
3 | N#Cc1ccc(-c2nnc(SCc3ccccc3)o2)cc1 | inactive
4 | Clc1cccc(CSc2nnc(-c3ccccc3)o2)c1 | inactive
5 | c1ccc(-c2nnc(SCCN3CCCC3)o2)cc1 | inactive
6 | c1ccc(-c2nnc(SCCN3CCOCC3)o2)cc1 | inactive
7 | Cc1nnc(SCc2ccccc2)o1 | inactive
8 | c1ccc(CSc2nnc(-c3cc4ccccc4o3)o2)cc1 | inactive
9 | FC(F)(F)c1ccc(-c2nnc(SCc3ccccc3)o2)cc1 | inactive
10 | FC(F)(F)c1ccccc1-c1nnc(SCc2ccccc2)o1 | inactive
11 | CSc1nnc(-c2ccccc2)o1 | inactive
12 | c1ccc(CSc2nnc(-c3ccccc3)s2)cc1 | inactive
13 | CN(Cc1ccccc1)c1nnc(-c2ccccc2)o1 | inactive
14 | CC1(O)CN(CCSc2nnc(-c3ccccc3)o2)C1 | inactive
15 | COc1ccccc1-c1nnc(SCc2ccccc2)o1 | inactive
16 | Cc1ccccc1CSc1nnc(-c2ccccc2)o1 | inactive
17 | Brc1cccc(-c2nnc(SCc3ccccn3)o2)c1 | inactive
18 | COc1ccc(-c2nnc(SCc3ccccc3)o2)cc1 | inactive
19 | Clc1ccc(-c2nnc(SCc3cn(Cc4ccccc4)nn3)o2)cc1 | inactive

Row | Compound | outcome
20 | FC1(F)CCN(CCSc2nnc(-c3ccccc3)o2)CC1 | inactive
21 | c1ccc(-n2cc(CSc3nnc(C4CCC4)o3)nn2)cc1 | inactive
22 | c1ccc(CSc2nnc(Cc3ccccc3)o2)cc1 | inactive
23 | Fc1cccc(-c2nnc(SCc3ccccn3)o2)c1 | inactive
24 | c1ccc(CSc2nnc(-c3ccncc3)o2)cc1 | inactive
25 | CS(=O)(=O)c1cccc(-c2nnc(SCc3ccccc3)o2)c1 | inactive
26 | Cc1cccc(CSc2nnc(-c3ccccc3)o2)c1 | inactive
27 | Fc1ccc(-c2nnc(SCc3ccccn3)o2)cc1 | inactive
28 | c1ccc(CSc2nnc(-c3ccncc3)o2)nc1 | inactive
29 | O=C(Cc1ccccc1)c1nnc(-c2ccccc2)o1 | inactive
30 | Cc1ccc(-c2nnc(SCc3ccccc3)o2)cc1 | inactive
31 | Fc1ccc(-c2nnc(SCc3cn(Cc4ccccc4)nn3)o2)cc1 | inactive
32 | c1ccc(Cn2cc(CSc3nnc(C4CCC4)o3)nn2)cc1 | inactive
33 | Cc1ccc(CSc2nnc(-c3ccccc3)o2)cc1 | inactive
34 | Cc1ccc(-c2nnc(SCc3ccccn3)o2)cc1 | inactive
35 | O=C(Cc1ccccc1)C(C(=O)c1nnc(-c2ccccc2)o1)c1ccccc1 (configuration not stated) | inactive
36 | FC(F)(F)Oc1ccc(CSc2nnc(-c3ccccc3)o2)cc1 | inactive
37 | c1ccc(-c2nnc(SC3CCCCC3)o2)cc1 | inactive
